From publication PMC13541613, “GHT-SELEX demonstrates unexpectedly high intrinsic sequence specificity and complex DNA binding of many human transcription factors”

Assays:
Assay in all cases: HT-SELEX; 20 mM HEPES pH 7, 140 mM KCl, 5 mM NaCl, 1 mM K2HPO4, 2 mM MgSO4, 100 uM EGTA, ZnSO4, 0.1% Tween20; room temperature, 1 h; high values mean tight binding
Settings in all cases: protein: ivt; tags: eGFP (N-terminal); dsDNA, one strand shown
ZNF721 full-length = ZNF721 full-length (Homo sapiens, UniProt Q8TF20-2 1-923)
Sequence of ZNF721 full-length (Q8TF20 other isoform, or with tags, fused parts or gaps): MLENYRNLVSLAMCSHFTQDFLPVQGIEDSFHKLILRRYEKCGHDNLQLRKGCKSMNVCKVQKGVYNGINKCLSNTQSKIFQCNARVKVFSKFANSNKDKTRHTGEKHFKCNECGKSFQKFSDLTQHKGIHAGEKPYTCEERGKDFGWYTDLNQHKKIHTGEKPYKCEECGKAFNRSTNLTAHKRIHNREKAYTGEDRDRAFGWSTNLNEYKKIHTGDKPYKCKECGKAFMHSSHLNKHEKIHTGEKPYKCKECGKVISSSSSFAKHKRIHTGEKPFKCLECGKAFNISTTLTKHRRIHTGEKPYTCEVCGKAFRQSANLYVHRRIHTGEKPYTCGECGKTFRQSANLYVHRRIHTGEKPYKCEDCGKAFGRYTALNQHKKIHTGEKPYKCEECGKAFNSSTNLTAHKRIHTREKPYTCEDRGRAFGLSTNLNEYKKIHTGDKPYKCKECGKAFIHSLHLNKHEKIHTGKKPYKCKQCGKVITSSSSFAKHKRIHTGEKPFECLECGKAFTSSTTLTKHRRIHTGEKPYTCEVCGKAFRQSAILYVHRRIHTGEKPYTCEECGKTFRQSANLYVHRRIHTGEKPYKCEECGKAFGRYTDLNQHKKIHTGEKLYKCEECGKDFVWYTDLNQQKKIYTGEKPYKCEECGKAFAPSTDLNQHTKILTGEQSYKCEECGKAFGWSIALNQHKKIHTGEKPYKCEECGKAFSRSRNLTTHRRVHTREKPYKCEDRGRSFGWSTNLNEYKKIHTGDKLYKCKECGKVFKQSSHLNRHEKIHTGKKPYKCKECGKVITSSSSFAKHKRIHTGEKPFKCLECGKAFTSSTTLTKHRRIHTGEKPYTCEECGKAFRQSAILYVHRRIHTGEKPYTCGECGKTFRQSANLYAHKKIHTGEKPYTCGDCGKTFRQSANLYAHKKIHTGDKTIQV
Outline: (§1)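 Tagged transcription factor, expressed in HEK293 lysate or cell-free extract as a full-length protein or DNA-binding-domain fragment, was held on beads. It bound a randomized 40-base DNA library during 1 h at room temperature in low-stringency HEPES/KCl buffer with Tween20. Eluted DNA went through successive PCR cycles and Illumina sequencing of ~3 million 60 bp reads per sample. A higher relative k-mer count in the selected reads denotes tighter binding.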

ZNF721 DBD1 = ZNF721 DBD1 (Homo sapiens, UniProt Q8TF20-2 29-461)
Sequence of ZNF721 DBD1 (Q8TF20 17-449): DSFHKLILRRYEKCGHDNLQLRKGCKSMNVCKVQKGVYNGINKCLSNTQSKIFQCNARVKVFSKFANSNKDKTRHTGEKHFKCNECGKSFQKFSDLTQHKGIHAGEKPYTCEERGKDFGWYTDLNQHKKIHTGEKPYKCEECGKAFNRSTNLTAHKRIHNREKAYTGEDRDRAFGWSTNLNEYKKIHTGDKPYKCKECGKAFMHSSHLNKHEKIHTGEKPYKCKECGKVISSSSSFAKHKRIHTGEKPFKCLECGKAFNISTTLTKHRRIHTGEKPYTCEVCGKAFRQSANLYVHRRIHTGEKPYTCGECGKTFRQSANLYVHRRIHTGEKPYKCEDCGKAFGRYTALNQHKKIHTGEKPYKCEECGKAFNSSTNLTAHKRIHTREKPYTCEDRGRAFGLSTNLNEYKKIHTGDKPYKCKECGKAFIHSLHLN
Outline: as §1

ZNF721 DBD2 = ZNF721 DBD2 (Homo sapiens, UniProt Q8TF20-2 395-923)
Sequence of ZNF721 DBD2 (Q8TF20 383-911): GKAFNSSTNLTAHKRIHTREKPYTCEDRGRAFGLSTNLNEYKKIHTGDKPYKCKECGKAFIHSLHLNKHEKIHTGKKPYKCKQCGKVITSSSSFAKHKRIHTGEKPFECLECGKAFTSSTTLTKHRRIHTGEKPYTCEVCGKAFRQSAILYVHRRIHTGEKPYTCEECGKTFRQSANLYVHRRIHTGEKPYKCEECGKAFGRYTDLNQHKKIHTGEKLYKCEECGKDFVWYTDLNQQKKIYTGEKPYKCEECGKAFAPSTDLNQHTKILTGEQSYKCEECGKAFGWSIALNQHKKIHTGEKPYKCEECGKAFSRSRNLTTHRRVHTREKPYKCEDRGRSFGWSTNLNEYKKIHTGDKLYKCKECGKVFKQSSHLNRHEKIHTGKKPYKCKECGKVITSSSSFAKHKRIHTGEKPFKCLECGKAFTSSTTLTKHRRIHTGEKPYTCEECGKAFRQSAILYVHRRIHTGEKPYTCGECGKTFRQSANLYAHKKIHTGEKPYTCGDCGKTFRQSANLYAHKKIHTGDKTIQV
Outline: as §1

Row | Sequence | binding signal (ZNF721 full-length) [relative 10-mer count] | binding signal (ZNF721 DBD1) [relative 10-mer count] | binding signal (ZNF721 DBD2) [relative 10-mer count]
1 | CCCCGGCCCC | 0.12 | 0.00358 | –
2 | CCCCCCCCCC | 0.116 | 0.00358 | –
3 | AAAAGCTATA | 0.177 | 0.0882 | –
4 | CAAAAAAAAG | 0.269 | 0.0321 | 0.108
5 | AAAGCTATAC | 0.183 | 0.0924 | –
6 | CCCCCCTCAC | 0.103 | 0.00482 | 0.00443
7 | GAAGTGTATC | 0.279 | 0.247 | –
8 | CTTCATACCA | 0.116 | 0.165 | –
9 | ATACACTTCA | 0.245 | 0.223 | –
10 | CGAAAAAAGC | 0.221 | 0.0584 | 0.0645
11 | ATGAAGTGTA | 0.376 | 0.432 | –
12 | CCCGCCCGCC | 0.128 | 0.0044 | –
13 | CGGTATGAAG | 0.108 | 0.15 | –
14 | AGCTTCATAC | 0.196 | 0.296 | –
15 | CAGGGTGGGG | 0.111 | 0.00399 | 0.00384
16 | CCCCGACCCC | 0.24 | 0.00789 | –
17 | ACTTCATACA | 0.358 | 0.393 | –

Row | Sequence | binding signal (ZNF721 full-length) [relative 10-mer count] | binding signal (ZNF721 DBD1) [relative 10-mer count] | binding signal (ZNF721 DBD2) [relative 10-mer count]
18 | AACCCACCCC | 0.143 | 0.00596 | –
19 | CCCGCACCCC | 0.193 | 0.00784 | –
20 | ACTTCATACT | 0.154 | 0.27 | –
21 | GAAGCTATAC | 0.107 | 0.143 | –
22 | CGCCCCCCCC | 0.171 | 0.00527 | –
23 | AGGTATGAAG | 0.192 | 0.217 | –
24 | CCCCCGGCCC | 0.102 | 0.00394 | –
25 | CCCGCTCCCC | 0.13 | 0.00527 | –
26 | CCAGCCCCCC | 0.131 | 0.00316 | –
27 | CGCCGCCCCC | 0.138 | 0.00518 | –
28 | GCTTCATACC | 0.229 | 0.354 | –
29 | AAGAAGCTAT | 0.144 | 0.16 | –
30 | CTCCGCCCCC | 0.11 | 0.00537 | –
31 | CTTCATACCC | 0.221 | 0.363 | –
32 | AACCCCCACC | 0.108 | 0.00495 | –
33 | AGCTTCTTTC | 0.151 | 0.125 | –
34 | CCCAGCCCCC | 0.163 | 0.00518 | –
